PubChem BioAssay (NCATS)
Results filed as inconclusive are left out. Calls of active or inactive are those of the source. Calls come from the whole dose curve.

Test: qHTS Assay for Lipid Storage Modulators (AID 1519); for activity change, negative = inhibition: % is set by controls: 0 for no effect and ±100 for the full control effect
Conditions: Drosophila S3 cells, BODIPY lipid droplet/cell ratio, laser cytometry, cells loaded with oleic acid
Text: NIH Molecular Libraries Probe Production Centers Network [MLPCN]
NIH Chemical Genomics Center [NCGC]
Assay Submitter (PI): Beller, Mathias; Max-Planck-Institut fur Biophysikalische Chemie
NCGC Assay Overview: Storing lipids as a reservoir for energy or the anabolism of elementary metabolites is a common feature of probably all cells and is conserved from bacteria to humans. The universal cellular lipid storage organelle is the so-called lipid storage droplet (LD). Although ubiquitous, LDs share a simple structure composed of a hydrophobic core that harbors the storage lipids, which is shielded by a droplet-specific phospholipid monolayer to which proteins are attached. The current model of LD biogenesis involves an incorporation of the lipid core into the membrane leaflets of the endoplasmic reticulum (ER) followed by a subsequent budding-like maturation of a LD, which ultimately pinches off. Once released, LD volume can increase by localized lipogenesis or fusion of existing droplets. Storage lipids are re-mobilized enzymatically by lipase activity. Lipase regulation in the adipocyte is heavily studied and involves multiple components including catecholamine signaling, the LD-associated proteins Perilipin and comparative gene identification-58 (CGI-58) and at least two lipases named hormone sensitive lipase (HSL) and adipocyte triglyceride lipase (ATGL). LD regulation outside of the adipocyte is poorly understood and only few components are known. However, there is an urgent need to learn more about ectopic fat depots as mislocalized storage of lipids, for example in the liver or muscle, is an eminent health problem associated with insulin resistance or the metabolic syndrome. We developed a laser-scanning cytometer assay to enable 1,536-well screening and combined the results of the small molecules screen with an RNAi database based on lipid storage.
NCGC Assay Protocol Summary:
We dispensed 4 uL of cells at 1.25 x 10^6 cells/mL into LoBase Aurora COC 1,536-well plates (black walled, clear bottom) with a bottle-valve solenoid-based dispenser (Aurora) to obtain 5,000 cells/well. Triacsin C (Sigma-Aldrich T-4540), an inhibitor of long-chain fatty acyl CoA synthetase that blocks synthesis of triglycerides, was used as a positive control for lipid under-storage. A total of 23 nL of compound solution of different concentrations were transferred to the assay plates using a Kalypsys pin tool equipped with a 1,536-pin array containing 10-nL slotted pins (FP1S10, 0.457-mm diameter, 50.8 mm long; V&P Scientific). One microliter of oleic acid (400 uM) was added, and the plate was lidded with stainless steel rubber gasket lined lids containing pinholes. […] Fluorescence was detected by excitation of the fluorophores with a 488-nm laser on an Acumen Explorer (TTP Lab Tech). The total intensity in channel 1 (500-530 nm) reflected lipid droplet accumulation. […] The ratio of the total intensity in PMT channel 1 over total intensity of channel 3 was also calculated. Percent activity was computed relative to an internal control (100% inhibited lipid droplet deposition due to the presence of 20 uM Triacsin C), which was added to 32 wells/plate.

[1] = measured here: cell count channel max response
[2] = measured here: lipid channel max response

Row | SMILES | activity change, negative = inhibition (at 25.7 µM (top of the series)) | max response [1] [%] | max response [2] [%] | activity change, negative = inhibition (at 57.5 µM (top of the series))
1 | COc1ccc2c(OC)c3ccoc3nc2c1OC | -9.25% (inactive) | 0.385 | -6.85 | 
2 | Nc1nc2c(ncn2[C@@H]2O[C@H](CO)[C@@H](O)[C@H]2O)c(=O)[nH]1 |  | -11.6 | -14.4 | -2.55% (inactive)
3 | CC(=O)c1cc2c(cc1O)OC(C)(C)C=C2 |  | -14.4 | 0.328 | 18.6% (inactive)
4 | CC(C)C(N)C(=O)OCCOCn1cnc2c(=O)[nH]c(N)nc21 (configuration not stated) |  | 9.47 | 21.7 | 7.31% (inactive)
